This is an account of results in ChEMBL document CHEMBL2218924, “A broad activity screen in support of a chemogenomic map for kinase signalling research and drug discovery” (Biochem J, 2013).

The target of test [1] is Tyrosine-protein kinase SYK (Homo sapiens) (UniProt P43405). The conditions noted are these: at 10 µM.
In test [2] the target is T1, Mitogen-activated protein kinase kinase kinase 7 (Homo sapiens) (UniProt O43318).
T1 sequence (whole entry): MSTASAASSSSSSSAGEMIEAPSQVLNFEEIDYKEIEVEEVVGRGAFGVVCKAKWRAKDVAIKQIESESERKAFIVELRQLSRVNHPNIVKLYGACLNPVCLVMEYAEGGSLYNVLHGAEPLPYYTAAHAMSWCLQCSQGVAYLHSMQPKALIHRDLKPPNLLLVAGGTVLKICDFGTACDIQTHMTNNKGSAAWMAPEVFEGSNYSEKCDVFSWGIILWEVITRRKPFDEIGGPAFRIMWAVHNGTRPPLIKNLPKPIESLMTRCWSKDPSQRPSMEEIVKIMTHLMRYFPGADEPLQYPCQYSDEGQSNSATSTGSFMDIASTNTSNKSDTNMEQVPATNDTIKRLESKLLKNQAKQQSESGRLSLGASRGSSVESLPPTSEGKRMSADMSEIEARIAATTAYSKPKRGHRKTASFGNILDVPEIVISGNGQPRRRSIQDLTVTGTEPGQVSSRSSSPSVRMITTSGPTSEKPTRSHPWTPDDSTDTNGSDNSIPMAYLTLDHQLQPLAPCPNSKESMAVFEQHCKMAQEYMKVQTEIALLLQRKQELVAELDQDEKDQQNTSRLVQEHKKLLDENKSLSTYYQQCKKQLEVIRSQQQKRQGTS
The conditions noted are these: at 1 µM.

Test [3] has as its target T1, Mitogen-activated protein kinase kinase kinase 7 (Homo sapiens). To be noted: at 10 µM.
Test [4] addresses T2, Serine/threonine-protein kinase TAO1 (Homo sapiens) (UniProt Q7L7X3).
T2 sequence (whole entry): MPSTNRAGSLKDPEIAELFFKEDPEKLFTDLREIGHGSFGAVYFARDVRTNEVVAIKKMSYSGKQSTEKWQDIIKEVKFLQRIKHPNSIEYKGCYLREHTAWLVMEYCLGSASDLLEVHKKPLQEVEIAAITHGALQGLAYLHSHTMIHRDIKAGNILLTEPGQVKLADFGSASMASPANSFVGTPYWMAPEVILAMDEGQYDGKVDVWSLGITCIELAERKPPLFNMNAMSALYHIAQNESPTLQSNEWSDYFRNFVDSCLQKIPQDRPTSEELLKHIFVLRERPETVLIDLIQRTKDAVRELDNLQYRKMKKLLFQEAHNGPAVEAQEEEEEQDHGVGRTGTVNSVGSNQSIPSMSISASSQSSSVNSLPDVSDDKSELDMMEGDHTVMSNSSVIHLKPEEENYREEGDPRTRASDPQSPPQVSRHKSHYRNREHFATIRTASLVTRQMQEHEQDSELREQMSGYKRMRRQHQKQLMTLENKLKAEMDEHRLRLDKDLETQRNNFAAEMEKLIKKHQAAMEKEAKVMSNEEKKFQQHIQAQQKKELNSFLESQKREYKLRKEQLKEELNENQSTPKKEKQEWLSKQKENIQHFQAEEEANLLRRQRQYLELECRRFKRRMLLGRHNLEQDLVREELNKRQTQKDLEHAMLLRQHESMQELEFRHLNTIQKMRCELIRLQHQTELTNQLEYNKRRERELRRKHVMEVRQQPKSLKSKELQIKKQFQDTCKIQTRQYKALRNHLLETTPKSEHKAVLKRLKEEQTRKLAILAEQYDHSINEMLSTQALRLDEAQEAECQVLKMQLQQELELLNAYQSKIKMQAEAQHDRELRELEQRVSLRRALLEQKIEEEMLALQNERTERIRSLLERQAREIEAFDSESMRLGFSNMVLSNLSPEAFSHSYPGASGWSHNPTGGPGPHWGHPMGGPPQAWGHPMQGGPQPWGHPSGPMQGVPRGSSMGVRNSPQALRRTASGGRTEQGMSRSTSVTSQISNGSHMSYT
To be noted: at 1 µM.

Test [5] deals with T2, Serine/threonine-protein kinase TAO1 (Homo sapiens). The conditions noted are these: at 10 µM.
The target in test [6] is T3, Serine/threonine-protein kinase TAO2 (Homo sapiens) (UniProt Q9UL54).
T3 sequence (whole entry): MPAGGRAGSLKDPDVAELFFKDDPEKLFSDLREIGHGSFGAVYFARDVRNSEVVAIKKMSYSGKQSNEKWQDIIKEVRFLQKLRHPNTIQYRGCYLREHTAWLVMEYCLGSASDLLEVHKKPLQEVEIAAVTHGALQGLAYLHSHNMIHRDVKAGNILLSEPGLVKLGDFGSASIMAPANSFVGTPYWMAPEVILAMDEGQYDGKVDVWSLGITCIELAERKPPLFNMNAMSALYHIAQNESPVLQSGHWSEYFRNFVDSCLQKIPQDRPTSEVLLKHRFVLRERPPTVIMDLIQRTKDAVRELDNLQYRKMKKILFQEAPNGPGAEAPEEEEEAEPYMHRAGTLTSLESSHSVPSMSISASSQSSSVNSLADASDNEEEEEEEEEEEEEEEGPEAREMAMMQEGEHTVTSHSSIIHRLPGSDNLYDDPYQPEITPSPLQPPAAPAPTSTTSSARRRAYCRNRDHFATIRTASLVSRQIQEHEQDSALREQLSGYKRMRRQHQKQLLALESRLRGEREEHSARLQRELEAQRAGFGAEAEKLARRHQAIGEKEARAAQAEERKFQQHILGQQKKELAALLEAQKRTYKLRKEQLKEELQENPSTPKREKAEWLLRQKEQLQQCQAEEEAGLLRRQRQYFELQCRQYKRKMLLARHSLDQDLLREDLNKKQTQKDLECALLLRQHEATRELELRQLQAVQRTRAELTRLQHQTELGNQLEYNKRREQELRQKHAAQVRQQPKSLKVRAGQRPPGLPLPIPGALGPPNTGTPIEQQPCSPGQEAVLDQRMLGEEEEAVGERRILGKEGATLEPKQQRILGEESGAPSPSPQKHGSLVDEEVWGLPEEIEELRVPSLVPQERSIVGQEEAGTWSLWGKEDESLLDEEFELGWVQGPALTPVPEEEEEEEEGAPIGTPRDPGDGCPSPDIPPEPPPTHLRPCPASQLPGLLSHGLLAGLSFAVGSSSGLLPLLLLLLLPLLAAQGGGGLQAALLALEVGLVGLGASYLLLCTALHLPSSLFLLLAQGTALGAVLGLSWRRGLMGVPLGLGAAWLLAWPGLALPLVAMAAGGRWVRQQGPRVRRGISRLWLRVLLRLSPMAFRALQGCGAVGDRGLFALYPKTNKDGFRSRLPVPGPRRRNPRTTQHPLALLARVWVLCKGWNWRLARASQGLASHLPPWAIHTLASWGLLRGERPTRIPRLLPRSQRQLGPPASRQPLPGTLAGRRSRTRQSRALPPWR
The conditions noted are these: at 1 µM.

Test [7] has as its target T3, Serine/threonine-protein kinase TAO2 (Homo sapiens). The conditions noted are these: at 10 µM.
Test [8] addresses T4, Serine/threonine-protein kinase TAO3 (Homo sapiens) (UniProt Q9H2K8).
T4 sequence (whole entry): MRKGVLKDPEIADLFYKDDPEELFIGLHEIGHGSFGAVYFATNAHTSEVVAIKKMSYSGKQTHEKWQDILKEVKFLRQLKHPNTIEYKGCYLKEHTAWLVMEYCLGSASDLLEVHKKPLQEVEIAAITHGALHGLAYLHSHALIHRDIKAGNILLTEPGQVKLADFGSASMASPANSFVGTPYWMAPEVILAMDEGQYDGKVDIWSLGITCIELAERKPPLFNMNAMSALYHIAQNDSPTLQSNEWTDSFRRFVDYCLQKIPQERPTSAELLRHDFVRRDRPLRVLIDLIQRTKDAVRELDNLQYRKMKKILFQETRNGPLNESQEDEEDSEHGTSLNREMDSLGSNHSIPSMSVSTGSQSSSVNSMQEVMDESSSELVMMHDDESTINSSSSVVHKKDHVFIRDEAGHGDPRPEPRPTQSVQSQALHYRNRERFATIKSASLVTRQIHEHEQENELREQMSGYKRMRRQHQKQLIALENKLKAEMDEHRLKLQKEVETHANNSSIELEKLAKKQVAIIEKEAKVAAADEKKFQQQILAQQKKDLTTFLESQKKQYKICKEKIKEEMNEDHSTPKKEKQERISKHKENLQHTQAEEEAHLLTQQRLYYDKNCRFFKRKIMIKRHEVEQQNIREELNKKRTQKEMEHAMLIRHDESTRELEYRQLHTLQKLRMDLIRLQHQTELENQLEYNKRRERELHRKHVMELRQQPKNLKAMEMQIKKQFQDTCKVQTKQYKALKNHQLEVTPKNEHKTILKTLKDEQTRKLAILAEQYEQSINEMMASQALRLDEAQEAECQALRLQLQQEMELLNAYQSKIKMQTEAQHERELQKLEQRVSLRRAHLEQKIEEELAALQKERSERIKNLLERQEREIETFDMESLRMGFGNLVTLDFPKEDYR
To be noted: at 1 µM.

Test [9] has as its target T4, Serine/threonine-protein kinase TAO3 (Homo sapiens). The conditions noted are these: at 10 µM.

Consider `Cc1cc2ncc(-c3ccccc3)nc2cc1C`, for which the residual activity in [1] turned out to be 108%; in [2] it was 96%; in test [3] it was 95%; in test [4], 109%; in [5] it was 101%; in [6], 106%. The residual activity was found to be 91% in [7], 100% in test [8] and 101% in test [9].
